The source of these data is the antibiotic and cytotoxicity screens of Wong et al. (2023).

SMILES strings stand for the structures. Out of some 39,000 compounds screened, about 3,300 (8.5%) were called active. What follows is part of a selection rich in actives, with near analogues and random picks from the rest.

In this experiment the test system is HepG2. Nature of the experiment: cytotoxicity call (relative viability < 0.9). The note with it: 10 µM.
Consider `Cc1noc(C)c1S(=O)(=O)Nc1ccc2c(c1)C(=O)N([C@H](C)CO)C[C@H](C)[C@@H](CN(C)Cc1ccc(Cl)c(Cl)c1)OCCCC[C@H](C)O2`, for which the cytotoxicity call was “inactive”.
With `CN(C)C(=O)C[C@H]1CC[C@H](NC(=O)C2CCOCC2)[C@H](CO)O1`, the cytotoxicity call is “inactive”.
The entry for `C[C@H]1CCCCO[C@H](CN(C)C(=O)NC2CCCCC2)[C@@H](C)CN([C@@H](C)CO)C(=O)c2cc(NC(=O)C3CCCCC3)ccc2O1` is “inactive”; for `C/C(=C\C(=O)OCCCCCCCCC(=O)O)C[C@@H]1OC[C@H](C[C@@H]2O[C@H]2[C@@H](C)[C@H](C)O)[C@@H](O)[C@H]1O` it is “inactive”.
For `COc1cccc(S(=O)(=O)N[C@H]2C=C[C@H](CC(=O)NC3CCC3)O[C@@H]2CO)c1` the value was “inactive”.
Take `COc1ccc([Si](C)(C)[C@@H]2[C@@H](CCn3cc([C@H](O)c4ccccc4)nn3)O[C@]3(C(=O)N(C)c4c(Br)cc(C)cc43)[C@H]2C)cc1`: the cytotoxicity call is “inactive”.
For `C[C@H]1CCCCO[C@H](CN(C)S(=O)(=O)c2ccc(Cl)cc2)[C@@H](C)CN([C@@H](C)CO)C(=O)c2cc(NC(=O)CCC(F)(F)F)ccc2O1` the value was “active”.
The entry for `CC(C)(CO)c1cc2cc(NC(=O)C3(c4ccc5c(c4)OC(F)(F)O5)CC3)c(F)cc2n1C[C@@H](O)CO` is “inactive”.
The entry for `C[C@@H]1CN([C@H](C)CO)C(=O)c2cc(NC(=O)c3ccccc3)ccc2O[C@@H](C)CCCCO[C@@H]1CN(C)Cc1ccc(Cl)c(Cl)c1` is “active”.
With `COCC(=O)Nc1ccc2c(c1)C(=O)N(C)C[C@@H](OC)[C@H](C)CN(Cc1ccccc1F)[C@H](C)CO2`, the cytotoxicity call is “inactive”.
The entry for `OCc1cncnc1` is “inactive”; for `Nc1cccc(-n2cc(CCC(=O)NO)nn2)c1` it is “inactive”; for `C=CC[C@H](CC(=O)NCCO)C(=O)NC[C@@H](OC(=O)[C@@H](CC=C)CC(=O)OC(C)(C)C)c1ccccc1` it is “inactive”.
Take `Cc1ccc(S(=O)(=O)Nc2ccc3c(c2)C(=O)N([C@@H](C)CO)C[C@H](C)[C@@H](CN(C)C(=O)Nc2cccc4ccccc24)O3)cc1`: the cytotoxicity call is “inactive”.
For `O=C(C[C@@H]1C[C@@H]2c3cc(NC(=O)c4ccc5c(c4)OCO5)ccc3O[C@@H]2[C@@H](CO)O1)NCc1ccc(Oc2ccccc2)cc1` the value was “inactive”.
The entry for `Cc1ccc(S(=O)(=O)Nc2ccc3c(c2)C(=O)N([C@@H](C)CO)C[C@H](C)[C@@H](CN(C)C(=O)Nc2ccc(F)cc2)OCCCC[C@H](C)O3)cc1` is “inactive”; for `CS(=O)(=O)Nc1ccc2oc3c(OC(F)F)ccc(C(=O)Nc4c(Cl)cncc4Cl)c3c2c1` it is “inactive”.
The entry for `C[C@@H]1CN([C@H](C)CO)C(=O)c2cc(C#Cc3ccccc3)cnc2O[C@H]1CN(C)S(=O)(=O)c1ccccc1F` is “inactive”.
Regarding `CO[C@@H]1CN(C)C(=O)c2cc(NC(=O)NC(C)C)ccc2OC[C@@H](C)N(Cc2ccc(-c3ccccn3)cc2)C[C@@H]1C`, the cytotoxicity call is “inactive”.
Turning to `COc1ccc(NC(=O)Nc2ccc3c(c2)C(=O)N([C@@H](C)CO)C[C@H](C)[C@@H](CN(C)Cc2ccncc2)OCCCC[C@@H](C)O3)cc1`, the cytotoxicity call is “active”.
Turning to `Cc1ccc(S(=O)(=O)Nc2ccc3c(c2)C(=O)N([C@@H](C)CO)C[C@H](C)[C@H](CN(C)C(=O)C2CCCCC2)OCCCC[C@@H](C)O3)cc1`, the cytotoxicity call is “inactive”.
The entry for `COc1ccc(S(=O)(=O)Nc2ccc3c(c2)C(=O)N([C@H](C)CO)C[C@@H](C)[C@H](CN(C)C(=O)C2CCCCC2)OCCCC[C@H](C)O3)cc1` is “inactive”.
The entry for `COc1ccc(-c2cc(=O)c3c(OC)c(OC)c(OC)c(OC)c3o2)cc1OC` is “inactive”; for `C[C@@H]1CN([C@@H](C)CO)C(=O)Cc2cc(NC(=O)Cc3cn(C)c4ccccc34)ccc2O[C@H]1CN(C)Cc1ccc(Cl)c(Cl)c1` it is “inactive”.
With `C[C@H]1CCCCO[C@H](CN(C)Cc2ccc(C(=O)O)cc2)[C@@H](C)CN([C@@H](C)CO)C(=O)c2cc(NC(=O)Cc3ccccc3)ccc2O1`, the cytotoxicity call was “inactive”.
As to `C[C@H](CO)N1C[C@H](C)[C@@H](CN(C)Cc2ccc(C(=O)O)cc2)OCc2ccccc2-c2c(n(C)c3ccccc23)C1=O`, the cytotoxicity call was “inactive”.
For `COc1ccc(NC(=O)Nc2ccc3c(c2)C(=O)N([C@@H](C)CO)C[C@@H](C)[C@H](CN(C)Cc2ccccc2)OCCCC[C@H](C)O3)cc1` the value was “active”.
The entry for `Cc1ccc(S(=O)(=O)Nc2ccc3c(c2)C(=O)N([C@H](C)CO)C[C@@H](C)[C@H](CN(C)C(=O)Nc2cccc4ccccc24)OCCCC[C@H](C)O3)cc1` is “active”; for `CC(C)CNC(=O)[C@@]1(c2ccc([N+](=O)[O-])cc2)CC(=O)N(CC23CC4CC(CC(C4)C2)C3)[C@@H]1c1ccc(CO)cc1I` it is “inactive”.
As to `CCCN(C)C[C@@H]1OCCCC[C@@H](C)Oc2ccc(NS(=O)(=O)c3ccc(Cl)cc3)cc2C(=O)N([C@H](C)CO)C[C@@H]1C`, the cytotoxicity call was “inactive”.
For `O=C(C[C@@H]1CC[C@@H]2[C@H](COC[C@@H](O)CN2S(=O)(=O)c2ccccc2)O1)NCCN1CCCCC1` the value was “inactive”; for `C[C@H]1CN([C@@H](C)CO)C(=O)c2cccc(NC(=O)C3CCOCC3)c2O[C@H]1CN(C)Cc1ccncc1`, “inactive”.
On to `C[C@@H]1CN([C@H](C)CO)C(=O)c2cc(NS(=O)(=O)c3ccc(Cl)cc3)ccc2O[C@H]1CN(C)Cc1ccc(Cl)c(Cl)c1`, for which the cytotoxicity call was “inactive”.
The entry for `C[C@H]1CN([C@@H](C)CO)C(=O)Cc2cc(NC(=O)Nc3ccc(C(F)(F)F)cc3)ccc2O[C@@H]1CN(C)Cc1ccncc1` is “active”.
The entry for `COCC#Cc1cnc2c(c1)C(=O)N([C@H](C)CO)C[C@@H](C)[C@@H](CN(C)S(=O)(=O)c1ccccc1)O2` is “inactive”; for `COc1cc(OC)cc(C(=O)Nc2nc(-c3ccc4c(c3)CCN4C(=O)CN3CCOCC3)cs2)c1` it is “inactive”.
As for `C[C@@H]1CN([C@@H](C)CO)C(=O)c2c(c3ccccc3n2C)-c2ccccc2CO[C@@H]1CN(C)Cc1cccc(C(=O)O)c1`, the cytotoxicity call was “inactive”.
The entry for `COC(=O)[C@@H](Cc1ccc(-n2cc(C(=O)NO)nn2)cc1)N1CC2=CC(=O)[C@@H](C3CC3)[C@@H]2[C@H]1[C@H](O)Cc1ccccc1` is “inactive”; for `C[C@@H]1CCCCO[C@@H](CN(C)C(=O)Nc2ccc(C(F)(F)F)cc2)[C@H](C)CN([C@H](C)CO)C(=O)c2cc(NC(=O)Nc3ccc(F)cc3)ccc2O1` it is “active”; for `C[C@H]1CCCCO[C@H](CN(C)C(=O)Nc2ccccc2)[C@@H](C)CN([C@@H](C)CO)C(=O)c2cc(NS(=O)(=O)c3ccc(Cl)cc3)ccc2O1` it is “inactive”.
As to `C[C@H](CO)N1C[C@H](C)[C@H](CN(C)Cc2ccc(Cl)c(Cl)c2)Oc2ccc(NC(=O)Cc3cn(C)c4ccccc34)cc2C1=O`, the cytotoxicity call is “inactive”.
Take `C[C@@H]1CN([C@@H](C)CO)C(=O)c2cccc(NC(=O)C3CCOCC3)c2O[C@H]1CN(C)Cc1ccccc1`: the cytotoxicity call is “inactive”.
The entry for `C[C@H]1CN([C@@H](C)CO)C(=O)c2cc(NS(C)(=O)=O)ccc2O[C@@H]1CN(C)S(=O)(=O)c1ccccc1` is “inactive”; for `CC(C)CN[C@H]1CCS(=O)(=O)C1` it is “inactive”; for `Nc1nc(Cl)nc2c1ncn2[C@H]1C[C@@H](O)[C@@H](CO)O1` it is “inactive”.
For `C[C@@H]1CCCCO[C@@H](CN(C)Cc2ccc3c(c2)OCO3)[C@H](C)CN([C@H](C)CO)C(=O)c2cc(NC(=O)Nc3ccc4c(c3)OCO4)ccc2O1` the value was “active”; for `C[C@H]1CN([C@@H](C)CO)C(=O)c2cc(C#CCC3CCCC3)cnc2O[C@@H]1CN(C)C(=O)c1cnccn1`, “inactive”; for `Cc1cc(=O)n2ncnc2[nH]1`, “inactive”.
For `C[C@@H]1CN([C@H](C)CO)C(=O)Cc2cc(NS(=O)(=O)c3ccccc3)ccc2O[C@H]1CN(C)Cc1ccc(Cl)c(Cl)c1` the value was “active”; for `C[C@H]1CCCCO[C@H](CN(C)Cc2ccc3c(c2)OCO3)[C@@H](C)CN([C@@H](C)CO)C(=O)c2cc(NC(=O)CCC(F)(F)F)ccc2O1`, “inactive”.
Turning to `Cc1ccccc1S(=O)(=O)N(C)C[C@@H]1Oc2ccc(NC(=O)Nc3cccc(C(F)(F)F)c3)cc2CC(=O)N([C@@H](C)CO)C[C@@H]1C`, the cytotoxicity call was “inactive”.
Consider `C[C@@H]1CN([C@@H](C)CO)C(=O)c2c(c3ccccc3n2C)-c2ccccc2CO[C@@H]1CN(C)C(=O)CCC(F)(F)F`, for which the cytotoxicity call is “inactive”.
Turning to `CS(=O)(=O)N1CC[C@]2(COCc3cnc(N4CCOCC4)nc32)C1`, the cytotoxicity call is “inactive”.
For `C[C@@H]1CCCCO[C@H](CN(C)Cc2ccc(C(F)(F)F)cc2)[C@H](C)CN([C@H](C)CO)C(=O)c2cc(NC(=O)Nc3ccc(F)cc3)ccc2O1` the value was “active”; for `C[C@@H]1CCCCO[C@@H](CN(C)C(=O)Nc2ccc(C(F)(F)F)cc2)[C@H](C)CN([C@H](C)CO)C(=O)c2cc(N(C)C)ccc2O1`, “active”; for `O=C(C[C@@H]1CC[C@H]2[C@@H](COC[C@@H](O)CN2C(=O)c2cnccn2)O1)NCc1ccc(Oc2ccccc2)cc1`, “inactive”.
With `C[C@@H]1CN([C@H](C)CO)C(=O)Cc2cc(NS(=O)(=O)c3cn(C)cn3)ccc2O[C@@H]1CN(C)Cc1ccc2c(c1)OCO2`, the cytotoxicity call is “inactive”.
As for `C[C@@H]1CN([C@H](C)CO)C(=O)c2cc(NC(=O)c3ccccc3)ccc2O[C@@H](C)CCCCO[C@@H]1CN(C)Cc1ccc2c(c1)OCO2`, the cytotoxicity call was “active”.
On to `CC(C)NC(=O)N(C)C[C@H]1Oc2ccc(NC(=O)C3CCCCC3)cc2CC(=O)N([C@H](C)CO)C[C@@H]1C`, for which the cytotoxicity call was “active”.
For `C[C@@H]1CN([C@@H](C)CO)C(=O)Cc2cc(NS(=O)(=O)c3ccccc3)ccc2O[C@@H]1CN(C)Cc1ccc(Cl)c(Cl)c1` the value was “active”; for `O=C(NCCCN1CCOCC1)c1ccc(Cl)cc1`, “inactive”.
The entry for `C[C@H](CO)N1C[C@H](C)[C@@H](CN(C)Cc2ccc(C(F)(F)F)cc2)Oc2c(NC(=O)Nc3ccccc3)cccc2C1=O` is “inactive”; for `O=C(C[C@H]1C[C@H]2c3cc(NS(=O)(=O)c4ccc(F)cc4)ccc3O[C@H]2[C@H](CO)O1)NC1CCCCC1` it is “inactive”.
Take `CC(C)NC(=O)N(C)C[C@@H]1Oc2ccc(NC(=O)CCCN(C)C)cc2C(=O)N([C@H](C)CO)C[C@@H]1C`: the cytotoxicity call is “inactive”.
On to `C[C@@H]1CN([C@@H](C)CO)C(=O)c2cc(NS(=O)(=O)c3ccc(Cl)cc3)ccc2O[C@@H](C)CCCCO[C@@H]1CN(C)C(=O)Nc1ccc(C(F)(F)F)cc1`, for which the cytotoxicity call was “inactive”.
For the molecule `Cc1ccc(S(=O)(=O)Nc2ccc3c(c2)CC(=O)N([C@H](C)CO)C[C@@H](C)[C@@H](CN(C)S(=O)(=O)c2c(C)noc2C)O3)cc1`, the cytotoxicity call is “inactive”.
